PubChem BioAssay AID720567 (Broad Institute, 2013)
Results with a measured potency or affinity are listed apart. Active and inactive are the calls of the source. No rule for the calls is given here.

Assay: toxicity toward HEK293 cells – cell-based, dry powder samples, cytotoxicity control, dose response (AID 720567)
Conditions: plate reader; series mostly up to 15 µM

Compound | outcome
COc1ccc(CSc2nnc(-c3ccccc3)o2)cc1 | inactive
c1ccc(CSc2nnc(-c3ccccc3)o2)cc1 | inactive
CC(=O)N[C@H]1[C@@H](O[C@@H]2OC(C[C@@H](O)C3O[C@@H](n4ccc(=O)[nH]c4=O)[C@H](O)[C@@H]3O)[C@H](O)[C@H](O)[C@H]2NC(=O)/C=C/CCCCCCCCCCC(C)C)O[C@H](CO)[C@@H](O)[C@@H]1O (stereo partly drawn) | inactive
